# Reference: PubChem BioAssay AID1159580 (chemical genetic matrix, 2015)
# Hit rate of the full screen: of about 5,500 compounds, about 2,000 (36%) were called active. About 18% were inconclusive and are not listed. This is one part of the list. A number with no mark means an inactive call. Cut-off read from the data, not from the text of the source: active = normalized growth mostly below about 0.91 (no sharp cut-off); inconclusive = no clear call, values can overlap the other calls; inactive = mostly above about 0.92.
# Assay: chemical genetic growth profiling, strain panel (AID 1159580);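 note: tested at 20 µM; growth read once vehicle control cultures reached saturation at 30 °C; 1 = growth at the plate median or of vehicle wells; lower values mean less growth of the strain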
# Conditions: S. cerevisiae deletion strains, growth OD
# [1] = locus YHR030C, strain SLT2, active compounds read low
# [2] = locus YJL187C, strain SWE1, active compounds read low
# [3] = locus YHR079C, strain IRE1, active compounds read low
# [4] = locus YJL095W, strain BCK1, active compounds read low
# [5] = locus YJR066W, strain TOR1, active compounds read low
# [6] = locus YLR113W, strain HOG1, active compounds read low
# [7] = locus YNL183C, strain NPR1, active compounds read low
# [8] = locus YOR231W, strain MKK1, active compounds read low
# [9] = locus YPL256C, strain CLN2, active compounds read low
smiles,measurement,setting,value
COC(=O)C1Cc2c([nH]c3ccccc23)C2(CCN(C)CC2)N1 (stereo unspecified),normalized growth,"locus YAL013W, strain DEP1, active compounds read low",1.01
same,normalized growth,"locus YBR229C, strain ROT2, active compounds read low",0.989
same,normalized growth,"locus YDL101C, strain DUN1, active compounds read low",0.995
same,normalized growth,"locus YDL134C, strain PPH21, active compounds read low",0.981
same,normalized growth,"locus YDR150W, strain NUM1, active compounds read low",0.986
same,normalized growth,"locus YEL061C, strain CIN8, active compounds read low",0.993
same,normalized growth,"locus YGR078C, strain PAC10, active compounds read low",0.993
same,normalized growth,[1],0.985
same,normalized growth,"locus YHR087W, strain rtc3, active compounds read low",0.998
same,normalized growth,[2],0.996
same,normalized growth,"locus YJR043C, strain POL32, active compounds read low",1
same,normalized growth,"locus YJR075W, strain HOC1, active compounds read low",0.998
same,normalized growth,"locus YLR039C, strain RIC1, active compounds read low",0.975
same,normalized growth,"locus YLR058C, strain SHM2 (second series), active compounds read low",1.01
same,normalized growth,"locus YLR085C, strain ARP6, active compounds read low",1.01
same,normalized growth,"locus YLR262C, strain YPT6, active compounds read low",0.981
same,normalized growth,"locus YML094W, strain GIM5, active compounds read low",0.961
same,normalized growth,"locus YMR219W, strain ESC1, active compounds read low",0.995
same,normalized growth,"locus YMR263W, strain SAP30, active compounds read low",1.02
same,normalized growth,"locus YNL128W, strain TEP1, active compounds read low",0.973
same,normalized growth,"locus YNL153C, strain GIM3, active compounds read low",0.999
same,normalized growth,"locus YNL298W, strain CLA4 (second series), active compounds read low",1.02
same,normalized growth,"locus YNL322C, strain KRE1, active compounds read low",0.987
same,normalized growth,"locus YNR030W, strain Alg12, active compounds read low",1.01
same,normalized growth,"locus YOL006C, strain TOP1, active compounds read low",1
same,normalized growth,"locus YPL055C, strain LGE1, active compounds read low",1.01
same,normalized growth,"locus YPL241C, strain CIN2, active compounds read low",0.977
same,normalized growth,"locus YPR135W, strain CTF4, active compounds read low",0.944
CCCNCCCCCC[N+](C)(C)C,normalized growth,[1],1.02
same,normalized growth,[3],0.975
same,normalized growth,[4],0.979
same,normalized growth,[5],0.927
same,normalized growth,[6],1.02
same,normalized growth,[7],0.932
same,normalized growth,[8],0.984
same,normalized growth,[9],0.989
Cc1cc(-n2c(=O)[nH]c(=O)n(C)c2=O)ccc1Oc1ccc(SC(F)(F)F)cc1,normalized growth,"locus YAL021C, strain ccr4, active compounds read low",0.925
same,normalized growth,"locus YAL026C, strain drs2, active compounds read low",0.602 (active)
same,normalized growth,"locus YAL030W, strain snc1, active compounds read low",0.565 (active)
same,normalized growth,"locus YBL061C, strain skt5, active compounds read low",0.688 (active)
same,normalized growth,"locus YBR009C, strain hhf1, active compounds read low",0.552 (active)
same,normalized growth,"locus YBR023C, strain chs3, active compounds read low",0.742 (active)
same,normalized growth,"locus YBR171W, strain sec66, active compounds read low",0.802 (active)
same,normalized growth,"locus YBR231C, strain swc5, active compounds read low",0.868 (active)
same,normalized growth,"locus YBR279W, strain paf1, active compounds read low",0.935
same,normalized growth,"locus YCL011C, strain gbp2, active compounds read low",0.548 (active)
same,normalized growth,"locus YCL016C, strain dcc1, active compounds read low",0.905 (active)
same,normalized growth,"locus YCL061C, strain MRC1, active compounds read low",0.792 (active)
same,normalized growth,"locus YCL069W, strain vba3, active compounds read low",0.978
same,normalized growth,"locus YCR088W, strain abp1, active compounds read low",0.793 (active)
same,normalized growth,"locus YDL005C, strain med2, active compounds read low",0.583 (active)
same,normalized growth,"locus YDL040C, strain nat1, active compounds read low",0.863 (active)
same,normalized growth,"locus YDR001C, strain nth1, active compounds read low",0.845 (active)
same,normalized growth,"locus YDR069C, strain doa4, active compounds read low",0.941
same,normalized growth,"locus YDR137W, strain rgp1, active compounds read low",0.405 (active)
same,normalized growth,"locus YDR159W, strain sac3, active compounds read low",0.532 (active)
same,normalized growth,"locus YDR195W, strain ref2",0.418 (active)
same,normalized growth,"locus YDR297W, strain sur2, active compounds read low",0.695 (active)
same,normalized growth,"locus YDR334W, strain swr1, active compounds read low",0.855 (active)
same,normalized growth,"locus YDR335W, strain msn5, active compounds read low",0.661 (active)
same,normalized growth,"locus YDR392W, strain spt3, active compounds read low",0.141 (active)
same,normalized growth,"locus YEL003W, strain gim4, active compounds read low",0.704 (active)
same,normalized growth,"locus YEL037C, strain rad23, active compounds read low",0.933
same,normalized growth,"locus YEL061C, strain CIN8 (second series), active compounds read low",0.647 (active)
same,normalized growth,"locus YER015W, strain faa2, active compounds read low",0.994
same,normalized growth,"locus YER016W, strain bim1, active compounds read low",0.935
same,normalized growth,"locus YER111C, strain swi4, active compounds read low",0.75 (active)
same,normalized growth,"locus YER155C, strain BEM2 (second series), active compounds read low",0.968
same,normalized growth,"locus YFR010W, strain ubp6, active compounds read low",0.76 (active)
same,normalized growth,"locus YGL167C, strain pmr1, active compounds read low",1.02
same,normalized growth,"locus YGL173C, strain kem1, active compounds read low",0.895 (active)
same,normalized growth,"locus YGL227W, strain vid30, active compounds read low",0.867 (active)
same,normalized growth,"locus YGL240W, strain doc1, active compounds read low",0.629 (active)
same,normalized growth,"locus YGL253W, strain hxk2, active compounds read low",0.701 (active)
same,normalized growth,"locus YHR013C, strain ard1, active compounds read low",0.998
same,normalized growth,"locus YHR027C, strain rpn1, active compounds read low",0.969
same,normalized growth,[1],0.811 (active)
same,normalized growth,[3],0.786 (active)
same,normalized growth,"locus YHR142W, strain chs7, active compounds read low",0.318 (active)
same,normalized growth,"locus YJL092W, strain hpr5, active compounds read low",0.844 (active)
same,normalized growth,"locus YJL095W, strain BCK1 (second series), active compounds read low",0.754 (active)
same,normalized growth,[4],0.724 (active)
same,normalized growth,"locus YJL115W, strain asf1, active compounds read low",0.926
same,normalized growth,"locus YJL129C, strain trk1, active compounds read low",0.882
same,normalized growth,"locus YJL154C, strain vps35, active compounds read low",0.644 (active)
same,normalized growth,"locus YJL164C, strain tpk1, active compounds read low",0.346 (active)
same,normalized growth,"locus YJL166W, strain qcr8, active compounds read low",0.383 (active)
same,normalized growth,[2],0.546 (active)
same,normalized growth,[5],0.75 (active)
same,normalized growth,"locus YKL160W, strain elf1, active compounds read low",0.69 (active)
same,normalized growth,"locus YKR026C, strain gcn3, active compounds read low",0.707 (active)
same,normalized growth,"locus YKR091W, strain srl3, active compounds read low",0.908 (active)
same,normalized growth,"locus YLL001W, strain dnm1, active compounds read low",0.844 (active)
same,normalized growth,"locus YLL026W, active compounds read low",0.169 (active)
same,normalized growth,"locus YLL041C, strain sdh2, active compounds read low",0.775 (active)
same,normalized growth,"locus YLR027C, strain aat2, active compounds read low",0.589 (active)
same,normalized growth,[6],0.764 (active)
same,normalized growth,"locus YLR221C, strain rsa3, active compounds read low",0.436 (active)
same,normalized growth,"locus YLR258W, strain gsy2, active compounds read low",0.705 (active)
same,normalized growth,"locus YLR262C, strain YPT6 (second series), active compounds read low",0.367 (active)
same,normalized growth,"locus YLR320W, strain mms22, active compounds read low",0.823 (active)
same,normalized growth,"locus YLR342W, strain FKS1, active compounds read low",0.864 (active)
same,normalized growth,"locus YLR357W, strain rsc2, active compounds read low",0.581 (active)
same,normalized growth,"locus YLR370C, strain arc18, active compounds read low",0.886 (active)
same,normalized growth,"locus YLR384C, strain iki3, active compounds read low",1.03
same,normalized growth,"locus YML120C, strain ndi1, active compounds read low",0.844 (active)
same,normalized growth,"locus YMR058W, strain fet3, active compounds read low",0.705 (active)
same,normalized growth,"locus YMR125W, strain sto1, active compounds read low",0.709 (active)
same,normalized growth,"locus YMR129W, active compounds read low",1.02
same,normalized growth,"locus YMR205C, strain PFK2, active compounds read low",0.705 (active)
same,normalized growth,"locus YMR231W, strain pep5, active compounds read low",0.703 (active)
same,normalized growth,"locus YNL071W, strain lat1, active compounds read low",0.422 (active)
same,normalized growth,[7],0.81 (active)
same,normalized growth,"locus YNL209W, strain ssb2, active compounds read low",0.915 (active)
same,normalized growth,"locus YNL248C, strain rpa49, active compounds read low",0.635 (active)
same,normalized growth,"locus YNL322C, strain KRE1 (second series), active compounds read low",1.03
same,normalized growth,"locus YNR049C, strain mso1, active compounds read low",0.98
same,normalized growth,"locus YOR001W, strain rrp6, active compounds read low",0.888 (active)
same,normalized growth,"locus YOR070C, strain gyp1, active compounds read low",0.754 (active)
same,normalized growth,"locus YOR080W, strain dia2, active compounds read low",1.02
same,normalized growth,"locus YOR083W, strain WHI5, active compounds read low",0.758 (active)
same,normalized growth,"locus YOR106W, strain vam3, active compounds read low",0.424 (active)
same,normalized growth,[8],0.804 (active)
same,normalized growth,"locus YOR265W, strain rbl2, active compounds read low",0.893 (active)
same,normalized growth,"locus YOR270C, strain vph1, active compounds read low",0.344 (active)
same,normalized growth,"locus YOR290C, strain snf2, active compounds read low",0.763 (active)
same,normalized growth,"locus YPL051W, strain arl3, active compounds read low",0.636 (active)
same,normalized growth,"locus YPL078C, strain atp4, active compounds read low",0.547 (active)
same,normalized growth,"locus YPL106C, strain sse1, active compounds read low",0.469 (active)
same,normalized growth,"locus YPL240C, strain hsp82, active compounds read low",0.954
same,normalized growth,[9],0.764 (active)
